Source: the supplement of paper PMC10849652
The full data set covers some 8,800 targets. This sample favours those with a hit. About 0.5% of all pairs of compound and target were hits.

Columns and labels:
Test in all cases: log2 fold change, soluble protein after heating vs DMSO (PISA); higher = thermal stabilisation; K562 lysate, 10 uM; active = over 0.2 and 3.5 SD of the protein, either way, in both replicates (recomputed)
erlotinib = compound: C#Cc1cccc(Nc2ncnc3cc(OCCOC)c(OCCOC)cc23)c1 [erlotinib]
Summary of the method: (§1)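 Log-two fold change in thermal stability relative to solvent controls is reported from duplicates. For each sample, crude K562 extract from dounce-homogenised pellets in PBS pH 7.4 with 1 mM MgCl2, at 1 mg/mL protein, was treated with 10 μM compound for 30 min. Aliquots heated for 3 min across 48°C-58°C were pooled, brought to 0.5% NP-40 at 4°C and cleared at 21,000xg for 90 min. The supernatant was quantified by TMTpro 16plex LC-MS/MS with channel sums equalised.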

[1] = compound: C/C(=N\NC(=O)C1=CC(=CC=C1)S(=O)(=O)N2CCOCC2)/C3=C(C=CC(=C3)Cl)O
Summary of the method: as §1

[2] = compound: C1=CC(=CC=C1C2=NC3=C(N2)C=C(C=C3)C(=O)N)OC4=CC=C(C=C4)Cl
Summary of the method: as §1

[3] = compound: C1=CC2=C(C=CC(=C2)/C=C\3/C(=O)NC(=NCC4=CC=CS4)S3)N=C1
Summary of the method: as §1

[4] = compound: C1=CC=C(C=C1)C2=NC(=C(N2)C3=CC=NC=C3)C4=CC(=C(C=C4)Cl)O
Summary of the method: as §1

[5] = compound: C1=CC=C2C(=C1)C3=NNC4=CC=CC(=C43)C2=O
Summary of the method: as §1

[6] = compound: C1CCN(C1)C(=O)NC2=CC=CC(=C2)NC3=NC=C(C(=N3)NCCC4=CN=CN4)Br
Summary of the method: as §1

[7] = compound: C1CN(CCC1(CC2=CC=C(C=C2)Cl)N)C3=NC=NC4=C3C=CN4
Summary of the method: as §1

IRAK-1-4 Inhibitor I = compound: C1COCCN1CCN2C3=CC=CC=C3N=C2NC(=O)C4=CC(=CC=C4)[N+](=O)[O-] [IRAK-1-4 Inhibitor I]
Summary of the method: as §1

[8] = compound: CC(=O)c1cnc2ccc(-c3cc(Cl)c(O)c(Cl)c3)nc2c1N[C@H]1CC[C@H](CN(C)C)CC1
Summary of the method: as §1

ralimetinib = compound: CC(C)(C)Cn1c(N)nc2ccc(-c3[nH]c(C(C)(C)C)nc3-c3ccc(F)cc3)nc21 [ralimetinib]
Summary of the method: as §1

[9] = compound: CC(C)(O)CC(=O)NCCn1ccc2ncnc(Nc3ccc(Oc4cccc(C(F)(F)F)c4)c(Cl)c3)c21
Summary of the method: as §1

[10] = compound: CC(C)C1=C2N=C(C=C(N2N=C1)NCC3=CC=CC=C3)NCCCCCCN
Summary of the method: as §1

[11] = compound: CC1=C(C(CC(=O)N1)C2=CC=C(C=C2)C(F)(F)F)C(=O)NC3=C(C=C4C(=C3)C=NN4)F
Summary of the method: as §1

[12] = compound: CC1=C(C2=C(C=C1)C(=O)C3=CC=CC=C3N2CCCN)C
Summary of the method: as §1

[13] = compound: CC1=C(C=C(C=C1)NC(=O)C2=CC(=CC=C2)C(C)(C)C#N)NC3=CC4=C(C=C3)N=CN(C4=O)C
Summary of the method: as §1

[14] = compound: CC1=C(C=C(C=C1)NC(=O)C2=CC(=CC=C2)N(C)C)NC(=O)C3=CC=C(C=C3)O
Summary of the method: as §1

[15] = compound: CC1=CC=C(C=C1)SC2=C3C=C(SC3=CN=C2)C(=O)N
Summary of the method: as §1

[16] = compound: C1=CC2=NC=CN=C2C=C1/C=C/3\C(=O)NC(=O)S3
Summary of the method: as §1

ibrutinib = compound: C=CC(=O)N1CCC[C@@H](n2nc(-c3ccc(Oc4ccccc4)cc3)c3c(N)ncnc32)C1 [ibrutinib]
Summary of the method: as §1

Sequence of UniProt Q9UNH5 (Q9UNH5 whole entry, looked up): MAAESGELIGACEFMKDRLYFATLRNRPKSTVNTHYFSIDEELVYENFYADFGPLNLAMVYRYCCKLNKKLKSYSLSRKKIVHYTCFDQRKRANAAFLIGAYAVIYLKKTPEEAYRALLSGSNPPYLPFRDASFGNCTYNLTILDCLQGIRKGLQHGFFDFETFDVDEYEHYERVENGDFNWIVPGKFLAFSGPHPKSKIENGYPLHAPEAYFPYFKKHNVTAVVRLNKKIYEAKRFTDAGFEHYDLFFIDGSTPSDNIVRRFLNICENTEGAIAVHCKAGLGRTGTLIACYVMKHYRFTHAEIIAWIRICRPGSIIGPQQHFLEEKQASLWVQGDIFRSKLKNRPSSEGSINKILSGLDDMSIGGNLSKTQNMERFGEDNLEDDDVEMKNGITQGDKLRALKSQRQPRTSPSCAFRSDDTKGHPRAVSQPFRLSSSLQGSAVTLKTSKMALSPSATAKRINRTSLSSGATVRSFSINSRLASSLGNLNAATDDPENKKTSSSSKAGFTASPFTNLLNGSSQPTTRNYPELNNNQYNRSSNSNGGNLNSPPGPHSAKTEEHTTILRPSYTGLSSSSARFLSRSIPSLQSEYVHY
Sequence of UniProt Q8IWZ6 (Q8IWZ6 whole entry, looked up): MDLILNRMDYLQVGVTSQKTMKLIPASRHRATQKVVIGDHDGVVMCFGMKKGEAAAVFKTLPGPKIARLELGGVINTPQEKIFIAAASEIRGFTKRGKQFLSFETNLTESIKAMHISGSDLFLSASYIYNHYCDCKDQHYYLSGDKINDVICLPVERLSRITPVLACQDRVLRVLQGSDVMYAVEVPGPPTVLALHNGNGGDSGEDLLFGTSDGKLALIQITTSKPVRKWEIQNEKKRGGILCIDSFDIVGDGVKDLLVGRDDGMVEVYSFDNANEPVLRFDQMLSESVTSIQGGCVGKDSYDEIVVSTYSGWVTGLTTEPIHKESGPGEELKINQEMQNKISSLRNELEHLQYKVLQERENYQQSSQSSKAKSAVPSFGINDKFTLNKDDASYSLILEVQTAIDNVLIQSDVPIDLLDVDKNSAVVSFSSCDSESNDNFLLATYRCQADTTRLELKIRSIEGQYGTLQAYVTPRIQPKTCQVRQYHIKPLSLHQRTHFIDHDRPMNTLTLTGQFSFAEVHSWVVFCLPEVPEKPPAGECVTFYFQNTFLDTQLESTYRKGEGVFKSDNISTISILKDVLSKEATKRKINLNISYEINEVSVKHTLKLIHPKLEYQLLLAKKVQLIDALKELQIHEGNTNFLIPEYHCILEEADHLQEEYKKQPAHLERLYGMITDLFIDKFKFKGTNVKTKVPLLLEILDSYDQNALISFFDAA
Sequence of UniProt Q6ZU80 (Q6ZU80 whole entry, looked up): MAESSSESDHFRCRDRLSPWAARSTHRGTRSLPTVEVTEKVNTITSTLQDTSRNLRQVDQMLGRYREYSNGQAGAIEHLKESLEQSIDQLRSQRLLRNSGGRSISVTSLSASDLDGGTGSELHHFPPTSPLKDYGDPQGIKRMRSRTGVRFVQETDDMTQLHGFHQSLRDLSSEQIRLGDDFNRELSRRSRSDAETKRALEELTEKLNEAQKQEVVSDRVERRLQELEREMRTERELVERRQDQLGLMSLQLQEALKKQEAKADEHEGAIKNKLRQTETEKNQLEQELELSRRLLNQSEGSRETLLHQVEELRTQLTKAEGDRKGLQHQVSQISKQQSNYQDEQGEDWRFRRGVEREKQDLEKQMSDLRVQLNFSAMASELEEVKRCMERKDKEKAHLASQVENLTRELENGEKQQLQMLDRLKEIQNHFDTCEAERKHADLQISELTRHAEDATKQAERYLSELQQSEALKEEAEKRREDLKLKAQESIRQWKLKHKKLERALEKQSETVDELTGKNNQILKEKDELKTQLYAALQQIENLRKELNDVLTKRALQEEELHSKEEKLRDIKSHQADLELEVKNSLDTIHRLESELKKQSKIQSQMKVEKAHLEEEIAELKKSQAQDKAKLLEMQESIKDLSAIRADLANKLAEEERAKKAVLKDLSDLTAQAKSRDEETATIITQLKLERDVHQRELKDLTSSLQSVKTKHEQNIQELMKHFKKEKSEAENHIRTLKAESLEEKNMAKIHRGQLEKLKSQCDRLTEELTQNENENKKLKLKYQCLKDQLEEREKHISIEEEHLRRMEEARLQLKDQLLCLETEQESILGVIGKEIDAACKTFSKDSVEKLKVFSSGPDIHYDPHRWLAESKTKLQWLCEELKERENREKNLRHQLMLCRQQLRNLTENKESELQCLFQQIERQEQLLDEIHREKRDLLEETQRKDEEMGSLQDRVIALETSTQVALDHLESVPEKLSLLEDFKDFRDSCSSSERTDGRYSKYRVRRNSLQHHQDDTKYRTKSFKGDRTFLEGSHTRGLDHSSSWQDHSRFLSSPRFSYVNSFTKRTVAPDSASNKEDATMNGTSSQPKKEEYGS
Sequence of UniProt Q9NZM4 (Q9NZM4 whole entry, looked up): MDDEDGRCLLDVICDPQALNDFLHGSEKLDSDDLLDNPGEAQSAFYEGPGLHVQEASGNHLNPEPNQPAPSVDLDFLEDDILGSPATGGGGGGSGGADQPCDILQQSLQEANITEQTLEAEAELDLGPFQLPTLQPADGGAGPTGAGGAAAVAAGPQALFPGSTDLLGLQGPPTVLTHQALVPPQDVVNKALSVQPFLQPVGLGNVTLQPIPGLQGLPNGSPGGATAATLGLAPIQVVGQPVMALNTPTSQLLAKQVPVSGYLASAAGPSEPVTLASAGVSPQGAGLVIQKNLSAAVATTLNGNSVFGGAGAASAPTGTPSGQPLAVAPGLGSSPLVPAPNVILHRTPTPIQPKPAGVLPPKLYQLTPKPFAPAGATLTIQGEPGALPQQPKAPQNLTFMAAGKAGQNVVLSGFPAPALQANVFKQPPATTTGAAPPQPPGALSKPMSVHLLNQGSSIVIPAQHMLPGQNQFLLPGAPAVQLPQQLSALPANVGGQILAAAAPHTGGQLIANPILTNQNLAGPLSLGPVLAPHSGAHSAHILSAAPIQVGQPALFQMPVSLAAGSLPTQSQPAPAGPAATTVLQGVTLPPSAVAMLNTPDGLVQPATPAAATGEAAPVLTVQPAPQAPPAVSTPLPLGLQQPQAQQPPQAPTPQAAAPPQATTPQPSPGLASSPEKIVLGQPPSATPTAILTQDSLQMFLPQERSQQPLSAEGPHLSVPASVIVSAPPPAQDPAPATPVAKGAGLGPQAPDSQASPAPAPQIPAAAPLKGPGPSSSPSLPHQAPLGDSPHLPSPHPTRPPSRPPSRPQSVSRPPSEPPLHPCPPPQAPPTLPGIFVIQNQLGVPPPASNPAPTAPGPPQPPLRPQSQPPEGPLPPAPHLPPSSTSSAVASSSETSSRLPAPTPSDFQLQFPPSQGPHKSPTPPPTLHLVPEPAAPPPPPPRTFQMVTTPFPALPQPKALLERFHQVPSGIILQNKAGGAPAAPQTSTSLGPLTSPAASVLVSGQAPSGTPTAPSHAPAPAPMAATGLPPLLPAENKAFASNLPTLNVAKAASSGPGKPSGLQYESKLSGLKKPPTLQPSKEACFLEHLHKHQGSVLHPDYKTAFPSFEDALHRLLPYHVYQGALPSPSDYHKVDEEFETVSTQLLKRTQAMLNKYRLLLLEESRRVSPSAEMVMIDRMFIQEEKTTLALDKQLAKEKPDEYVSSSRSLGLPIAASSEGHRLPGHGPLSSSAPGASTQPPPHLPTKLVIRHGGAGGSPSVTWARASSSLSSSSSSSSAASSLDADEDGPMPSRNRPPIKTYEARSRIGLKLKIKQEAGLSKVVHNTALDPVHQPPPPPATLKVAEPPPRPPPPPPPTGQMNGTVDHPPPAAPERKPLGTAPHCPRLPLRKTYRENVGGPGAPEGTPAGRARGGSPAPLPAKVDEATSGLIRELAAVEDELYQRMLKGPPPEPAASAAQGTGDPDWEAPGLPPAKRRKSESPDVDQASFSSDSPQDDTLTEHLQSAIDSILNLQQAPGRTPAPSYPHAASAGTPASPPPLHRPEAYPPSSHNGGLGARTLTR
Sequence of UniProt P55210 (P55210 whole entry, looked up): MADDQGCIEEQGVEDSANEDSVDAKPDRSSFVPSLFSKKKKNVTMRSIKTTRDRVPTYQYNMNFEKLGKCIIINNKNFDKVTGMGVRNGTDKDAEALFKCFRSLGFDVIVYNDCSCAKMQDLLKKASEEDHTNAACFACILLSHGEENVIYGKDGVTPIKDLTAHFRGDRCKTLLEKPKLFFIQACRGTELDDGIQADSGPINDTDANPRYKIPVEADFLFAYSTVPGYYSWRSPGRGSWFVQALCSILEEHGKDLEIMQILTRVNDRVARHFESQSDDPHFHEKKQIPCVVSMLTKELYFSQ
Sequence of UniProt Q9BUK0 (Q9BUK0 whole entry, looked up): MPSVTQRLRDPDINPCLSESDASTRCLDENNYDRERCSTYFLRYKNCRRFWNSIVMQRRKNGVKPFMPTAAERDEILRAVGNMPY
Sequence of UniProt Q7Z4R8 (Q7Z4R8 whole entry, looked up): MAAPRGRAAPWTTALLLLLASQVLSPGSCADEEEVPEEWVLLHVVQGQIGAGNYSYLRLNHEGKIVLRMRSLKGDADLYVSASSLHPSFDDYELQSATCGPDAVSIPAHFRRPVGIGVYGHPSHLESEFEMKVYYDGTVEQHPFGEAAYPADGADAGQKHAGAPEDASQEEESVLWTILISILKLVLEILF
Sequence of UniProt Q8NDD1 (Q8NDD1 whole entry, looked up): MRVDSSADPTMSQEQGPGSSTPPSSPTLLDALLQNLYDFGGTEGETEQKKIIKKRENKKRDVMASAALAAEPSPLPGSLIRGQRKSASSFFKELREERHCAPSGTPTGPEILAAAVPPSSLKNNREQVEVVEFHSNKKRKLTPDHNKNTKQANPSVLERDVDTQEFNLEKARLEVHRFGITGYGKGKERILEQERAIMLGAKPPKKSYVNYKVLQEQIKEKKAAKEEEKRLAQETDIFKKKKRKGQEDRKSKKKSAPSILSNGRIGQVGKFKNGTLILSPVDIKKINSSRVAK

Target | log2 fold change (erlotinib) | log2 fold change [1] | log2 fold change [2] | log2 fold change [3] | log2 fold change [4] | log2 fold change [5] | log2 fold change [6] | log2 fold change [7] | log2 fold change (IRAK-1-4 Inhibitor I) | log2 fold change [8] | log2 fold change (ralimetinib) | log2 fold change [9] | log2 fold change [10] | log2 fold change [11] | log2 fold change [12] | log2 fold change [13] | log2 fold change [14] | log2 fold change [15] | log2 fold change [16] | log2 fold change (ibrutinib)
C1orf131 isoform 5 (UniProt Q8NDD1) | -0.006 (inactive) | -0.094 (inactive) | 0.051 (inactive) | -0.058 (inactive) | -0.013 (inactive) | -0.001 (inactive) | -0.062 (inactive) | -0.011 (inactive) | 0.067 (inactive) | 0.041 (inactive) | 0.06 (inactive) | -0.056 (inactive) | 0.028 (inactive) | -0.016 (inactive) | -0.071 (inactive) | 0.08 (inactive) | 0.025 (inactive) | -0.043 (inactive) |  | 
BBS7 (UniProt Q8IWZ6) | -0.095 (inactive) | 0.146 (inactive) | -0.014 (inactive) | -0.034 (inactive) | 0.057 (inactive) | -0.098 (inactive) | -0.068 (inactive) | 0.082 (inactive) | 0.022 (inactive) |  | 0.047 (inactive) | 0.015 (inactive) | -0.021 (inactive) | 0.077 (inactive) | 0.182 (inactive) | 0.181 (inactive) | -0.013 (inactive) |  |  | 
CEP128 (UniProt Q6ZU80) |  | -0.069 (inactive) |  | 0 (inactive) | 0.236 (inactive) | -0.102 (inactive) | -0.138 (inactive) | -0.015 (inactive) | -0.212 (inactive) |  | -0.06 (inactive) | -0.001 (inactive) |  |  | 0.078 (inactive) |  | -0.03 (inactive) |  | -0.234 (inactive) | 0.166 (inactive)
BRAF, A0A2R8Y8E0 |  | -0.005 (inactive) |  | 0.001 (inactive) |  | 0.119 (inactive) | 0.067 (inactive) | -0.045 (inactive) |  |  |  |  |  |  |  |  |  |  |  | 
CCAR2 (UniProt G3V119) |  |  |  |  |  |  |  |  |  | 0.017 (inactive) |  |  |  |  |  |  |  | -0.047 (inactive) |  | 
C15orf39 (UniProt Q6ZRI6) | -0.029 (inactive) |  | 0.026 (inactive) |  | 0.052 (inactive) |  | 0.019 (inactive) | -0.009 (inactive) | 0.034 (inactive) |  | -0.005 (inactive) | -0.029 (inactive) | -0.06 (inactive) | 0.104 (inactive) | 0.039 (inactive) | -0.03 (inactive) | 0.019 (inactive) |  | -0.031 (inactive) | -0.141 (inactive)
C3AR1 (UniProt Q16581) |  |  |  |  |  |  |  |  |  |  |  |  |  | 0.001 (inactive) |  | -0.074 (inactive) |  |  | 0.145 (inactive) | 0.018 (inactive)
C6orf120 (UniProt Q7Z4R8) | 0.043 (inactive) |  | -0.014 (inactive) |  |  |  |  |  |  | -0.017 (inactive) |  |  | -0.003 (inactive) |  | 0.015 (inactive) |  |  | 0.126 (inactive) | 0.008 (inactive) | 0.013 (inactive)
CASP7 isoform 3 (UniProt P55210) | 0.104 (inactive) |  | 0.008 (inactive) |  | 0.019 (inactive) |  | -0.013 (inactive) | 0.098 (inactive) | 0.241 (inactive) | 0.125 (inactive) | -0.118 (inactive) | -0.012 (inactive) | -0.123 (inactive) | -0.029 (inactive) | -0.161 (inactive) | 0.043 (inactive) | -0.124 (inactive) | -0.052 (inactive) | -0.086 (inactive) | 0 (inactive)
CASC1 (UniProt Q6TDU7) |  |  |  |  | -0.03 (inactive) |  |  |  | 0.179 (inactive) |  | 0.078 (inactive) | -0.093 (inactive) |  |  |  |  | 0.097 (inactive) |  | 1.74 (active) | 0.24 (inactive)
CDAN1 (UniProt H3BPZ6) |  |  |  |  |  |  |  |  |  |  |  |  |  |  |  | -0.172 (inactive) |  |  |  | 
CDC14A isoform 2 (UniProt Q9UNH5) |  |  |  |  | 0.082 (inactive) |  |  |  | -0.102 (inactive) | 0.107 (inactive) | -0.336 (inactive) | -0.135 (inactive) |  | -0.04 (inactive) |  | 0.145 (inactive) | 0.219 (inactive) | 0.006 (inactive) |  | 
BICRA (UniProt Q9NZM4) | 0.204 (inactive) |  | 0.231 (inactive) |  | 0.065 (inactive) |  |  |  | 0.115 (inactive) | -0.093 (inactive) | -0.138 (inactive) | -0.271 (inactive) | 0.102 (inactive) |  | -0.168 (inactive) | -0.012 (inactive) | -0.003 (inactive) | -0.156 (inactive) | 0.12 (inactive) | -0.053 (inactive)
CHCHD7 isoform 4 (UniProt Q9BUK0) |  | -0.158 (inactive) |  | 0.048 (inactive) | 0.046 (inactive) | -0.012 (inactive) | 0.006 (inactive) | 0.072 (inactive) | -0.025 (inactive) | 0.008 (inactive) | -0.038 (inactive) | -0.014 (inactive) |  | 0.116 (inactive) | 0.002 (inactive) | -0.025 (inactive) | 0.024 (inactive) | -0.061 (inactive) | 0.014 (inactive) | -0.109 (inactive)
